# Test system: MUSK
# Conditions: concentration: 1 μM, replicates: in singlicate; n = 1
# 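Further: KINOMEscan kinase panel screen.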
row,Structure (SMILES),%Inh [%]
1,N#CC1(c2cccc(C(=O)Nc3cccc(Oc4ccc5nc(NC(=O)C6CC6)sc5n4)c3)c2)CC1,0
2,O=C(Nc1n[nH]c2nc(-c3ccccc3)ccc12)C1CC1 [SB-708999],13
3,CC(C)c1nc(-c2cccc(NS(=O)(=O)c3c(F)cccc3F)c2)c(-c2ccnc(Nc3ccc(N4CCOCC4)nc3)n2)s1.Cl [GSK1723980],0
4,Cl.Cl.NCC(NC(=O)c1cc(-c2cccnc2)c(-c2ccnc3[nH]ccc23)s1)c1ccccc1 (stereo not shown) [GSK1323434],18
5,COC(=O)Nc1nc2cc(Oc3ccc(NC(=O)Nc4cccc(SC)c4)cc3)ccc2[nH]1.Cl [GW697999],98.9
6,O=C(Nc1n[nH]c2nc(-c3ccccc3O)ccc12)C1CC1 [SB-711880],0
7,O=C(Nc1n[nH]c2cc(-c3cccs3)ccc12)C1CC1 [SB-731284],0
8,O=C(Nc1c(F)cccc1F)c1cc(C(=O)c2ccccc2F)c[nH]1 [GSK1326180],0
9,Cc1ccc(Nc2ccnc(Nc3ccc(C)c(F)c3)n2)cc1O.Cl [GW582868],12
10,COc1cccc(-c2nc(-c3ccccc3)[nH]c2-c2ccncc2)c1 [SB-610250],0
11,CCn1cnc2c(NCc3ccccc3)ncnc21 [SKF-96418],0
12,Cl.Cl.NC(CNC(=O)c1cc(Br)c(-c2ccnc3[nH]ccc23)s1)c1ccccc1 (stereo not shown) [GSK1322949],22
13,CN(c1ccc(F)c(NC(=O)c2cccc(OC(C)(C)C#N)c2Cl)c1)c1ccc2nc(NC(=O)C3CC3)sc2n1,0

# From article PMC5540273 (PLoS ONE, 2017)
